Test results as given in PubChem BioAssay.
Values joined by “and” are separate entries in the source; they are usually repeats but may differ in a detail not shown here. Identical values can stand only once. Active and inactive are the calls of the source.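 The calls were made as follows, unless noted: active = compounds whose cell count with miR-34 switched on is under 0.7 times the count with it off; inactive = the rest.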

Experiment: NPC library primary testing for decreased DLD-1 cell viability via CellTiter-Glo (AID 1117346;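 active = compounds that lower survival of DLD-1 colon cancer cells in the luminescence readout, no cutoff given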)
Details: DLD-1 viability, CellTiter-Glo luminescence; at 20 µM (top of the series)
With `CN(CCCCCCCCCCN(C)C(=O)Oc1cccc([N+](C)(C)C)c1)C(=O)Oc1cccc([N+](C)(C)C)c1` the viability decrease (inhibition) was 10.2% (inactive). In the case of `CC(C(=O)O)c1ccc(C(=O)c2ccccc2)s1` (centres undefined), the viability decrease (inhibition) is reported as 10.6% (inactive). In the case of `CN1CCCN(C(c2ccccc2)c2ccc(Cl)cc2)CC1` (centres undefined), the viability decrease (inhibition) is reported as 71% (active). With `O=C1CC[C@@H](C(=O)O)N1` the viability decrease (inhibition) was 6.75% (inactive). In the case of `CCOC(=O)Nc1ccc2c(c1)N(C(=O)CCN1CCOCC1)c1ccccc1S2`, the viability decrease (inhibition) is reported as -16.3% (inactive). For `COc1ccc(-c2cc(=S)ss2)cc1`, the viability decrease (inhibition) was 11% (inactive). For `CN1CCN(C2=Nc3ccccc3Sc3ccc(Cl)cc32)CC1`, the viability decrease (inhibition) was 72.4% (active). With `CCCNC(C)C(=O)Nc1c(C)csc1C(=O)OC` (centres undefined) the viability decrease (inhibition) was 2.2% (inactive). For `O=C(O)Cc1sc(-c2ccccc2)nc1-c1ccc(Cl)cc1`, the viability decrease (inhibition) was 16.6% (inactive). For `NS(=O)(=O)c1cc2c(cc1Cl)NC(CC1CCCC1)NS2(=O)=O` (centres undefined), the viability decrease (inhibition) was -0.6% (inactive). With `O=C(O)c1ccc[n+]([O-])c1` the viability decrease (inhibition) was -2.85% (inactive). With `CN(C)CCn1nnnc1SCC1=C(C(=O)O)N2C(=O)[C@@H](NC(=O)Cc3csc(N)n3)[C@H]2SC1` the viability decrease (inhibition) was -6.8% (inactive). With `CC(C)(C)C(=O)OCOC(=O)[C@@H]1N2C(=O)[C@@H](NC(=O)[C@H](N)c3ccccc3)[C@H]2SC1(C)C` the viability decrease (inhibition) was -16.8% (inactive). For `COCC(=O)Nc1c(I)c(C(=O)NCC(O)CO)c(I)c(C(=O)N(C)CC(O)CO)c1I` (centres undefined), the viability decrease (inhibition) was -7.9% (inactive). With `C1CCN2C[C@@H]3C[C@@H](CN4CCCC[C@@H]34)[C@H]2C1` the viability decrease (inhibition) was 4.2% (inactive). With `Cc1c(-c2ccccc2)oc2c(C(=O)OCCN3CCCCC3)cccc2c1=O` the viability decrease (inhibition) was -0.8% (inactive). With `CCCCN1C[C@H](O)[C@@H](O)[C@H](O)[C@H]1CO` the viability decrease (inhibition) was 3.5% (inactive). In the case of `NC(=O)OCC(O)COc1ccc(Cl)cc1` (centres undefined), the viability decrease (inhibition) is reported as 11.4% (inactive). In the case of `CCCCc1cc2ccccc2c(OCCN(C)C)n1`, the viability decrease (inhibition) is reported as -3.7% (inactive). In the case of `O=C1[O][Bi][O]c2ccccc21`, the viability decrease (inhibition) is reported as 3.2% (inactive). In the case of `C[N+]1(C)CCC(=C(c2ccccc2)c2ccccc2)CC1`, the viability decrease (inhibition) is reported as -3.1% (inactive). With `CC(C)NC[C@@H](O)COc1ccc(CC(N)=O)cc1` the viability decrease (inhibition) was -7% (inactive). For `OCc1ccccn1`, the viability decrease (inhibition) was -10.2% (inactive). In the case of `CN1CCCC(CC2c3ccccc3Sc3ccccc32)C1` (centres undefined), the viability decrease (inhibition) is reported as 77.8% (active).

Experiment: viability loss with induced miR-34 in A549 – imaging, A549 dox-inducible miR-34, nuclei and caspase counts, primary screen (AID 1347080)
Details: A549 miR-34 inducible, Hoechst nuclei count, 48 h; hits give low values; cell number ratio, induced over uninduced
In the case of `Cc1cc2c(OCC(CNC(C)(C)C)OC(=O)c3ccccc3)cccc2[nH]1` (centres undefined), the fold change is reported as 0.853 (inactive). In the case of `CC(CNC1CCCCC1)OC(=O)c1ccccc1` (centres undefined), the fold change is reported as 0.95 (inactive). In the case of `C[C@]12CC[C@H]3[C@@H](CCC4=CC(=O)CC[C@@]43C)[C@@H]1CC[C@@H]2C(=O)CO`, the fold change is reported as 0.793 (inactive). With `CCc1cccc(CC)c1NC(=O)CN(CC(=O)O)CC(=O)O` the fold change was 0.877 (inactive). With `CCC(=O)c1ccc(O)cc1` the fold change was 0.903 (inactive). With `FCOC(C(F)(F)F)C(F)(F)F` the fold change was 0.911 (inactive). With `COc1ccccc1Oc1c(NS(=O)(=O)c2ccc(C(C)(C)C)cc2)nc(-c2ncccn2)nc1OCCO` the fold change was 0.921 (inactive) and 0.93 (inactive) and 0.843 (inactive). For `CCC(C)(CN(C)C)OC(=O)c1ccccc1` (centres undefined), the fold change was 0.964 (inactive). In the case of `OC[C@@H](O)[C@@H](O[C@@H]1O[C@H](CO)[C@H](O)[C@H](O)[C@H]1O)[C@H](O)[C@@H](O)CO`, the fold change is reported as 0.928 (inactive). With `CC1(C)CC1C(=O)NC(=CCCCCSCC(N)C(=O)O)C(=O)O` (centres undefined) the fold change was 0.936 (inactive). For `C/C(=C(\CCOP(=O)(O)O)SC(=O)c1ccccc1)N(C=O)Cc1cnc(C)nc1N`, the fold change was 0.873 (inactive). With `CC[N+](C)(CC)CCOC(=O)C1c2ccccc2Oc2ccccc21` the fold change was 0.995 (inactive). For `CN1CCN(CCCN2c3ccccc3Sc3ccc(S(=O)(=O)N(C)C)cc32)CC1`, the fold change was 0.928 (inactive). In the case of `O=C(O)CCc1nc2ccccc2[nH]1`, the fold change is reported as 0.93 (inactive). With `OC(CCCN1CCCCC1)(c1ccccc1)c1ccccc1` the fold change was 0.908 (inactive) and 0.916 (inactive). For `NS(=O)(=O)c1cc(C(=O)O)cc(N2CCCC2)c1Oc1ccccc1`, the fold change was 0.92 (inactive). For `CN(CCCCCCCCCCN(C)C(=O)Oc1cccc([N+](C)(C)C)c1)C(=O)Oc1cccc([N+](C)(C)C)c1`, the fold change was 0.802 (inactive). With `CC(C(=O)O)c1ccc(C(=O)c2ccccc2)s1` (centres undefined) the fold change was 0.849 (inactive). For `CN1CCCN(C(c2ccccc2)c2ccc(Cl)cc2)CC1` (centres undefined), the fold change was 0.886 (inactive). With `O=C1CC[C@@H](C(=O)O)N1` the fold change was 0.878 (inactive). With `CCOC(=O)Nc1ccc2c(c1)N(C(=O)CCN1CCOCC1)c1ccccc1S2` the fold change was 0.922 (inactive). For `COc1ccc(-c2cc(=S)ss2)cc1`, the fold change was 0.899 (inactive). With `CN1CCN(C2=Nc3ccccc3Sc3ccc(Cl)cc32)CC1` the fold change was 0.882 (inactive). For `CCCNC(C)C(=O)Nc1c(C)csc1C(=O)OC` (centres undefined), the fold change was 0.925 (inactive) and 0.913 (inactive). With `O=C(O)Cc1sc(-c2ccccc2)nc1-c1ccc(Cl)cc1` the fold change was 0.887 (inactive). With `NS(=O)(=O)c1cc2c(cc1Cl)NC(CC1CCCC1)NS2(=O)=O` (centres undefined) the fold change was 0.993 (inactive). In the case of `O=C(O)c1ccc[n+]([O-])c1`, the fold change is reported as 0.936 (inactive). In the case of `CN(C)CCn1nnnc1SCC1=C(C(=O)O)N2C(=O)[C@@H](NC(=O)Cc3csc(N)n3)[C@H]2SC1`, the fold change is reported as 0.874 (inactive). With `CC(C)(C)C(=O)OCOC(=O)[C@@H]1N2C(=O)[C@@H](NC(=O)[C@H](N)c3ccccc3)[C@H]2SC1(C)C` the fold change was 0.926 (inactive). For `COCC(=O)Nc1c(I)c(C(=O)NCC(O)CO)c(I)c(C(=O)N(C)CC(O)CO)c1I` (centres undefined), the fold change was 0.856 (inactive). In the case of `C1CCN2C[C@@H]3C[C@@H](CN4CCCC[C@@H]34)[C@H]2C1`, the fold change is reported as 0.853 (inactive). For `Cc1c(-c2ccccc2)oc2c(C(=O)OCCN3CCCCC3)cccc2c1=O`, the fold change was 0.916 (inactive) and 1.06 (inactive). With `CCCCN1C[C@H](O)[C@@H](O)[C@H](O)[C@H]1CO` the fold change was 0.88 (inactive). In the case of `NC(=O)OCC(O)COc1ccc(Cl)cc1` (centres undefined), the fold change is reported as 0.864 (inactive). In the case of `CCCCc1cc2ccccc2c(OCCN(C)C)n1`, the fold change is reported as 0.931 (inactive). For `O=C1[O][Bi][O]c2ccccc21`, the fold change was 0.887 (inactive). With `C[N+]1(C)CCC(=C(c2ccccc2)c2ccccc2)CC1` the fold change was 0.907 (inactive) and 1.1 (inactive). For `CC(C)NC[C@@H](O)COc1ccc(CC(N)=O)cc1`, the fold change was 0.872 (inactive). In the case of `OCc1ccccn1`, the fold change is reported as 0.898 (inactive). For `CN1CCCC(CC2c3ccccc3Sc3ccccc32)C1` (centres undefined), the fold change was 0.892 (inactive).
